Experimental findings from the supplement of paper PMC8047044 are described below.

Each structure is given as a SMILES string. ± gives the standard deviation of the averaged measurements.

This test deals with Neuro-2a. The test can be described thus: neurite formation score, plate-normalized to DMSO control mean 5.04 (score (0-8 scale)); higher = more or longer neurites. The settings on record: 1 µM. The protocol: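 Neuro-2a mouse neuroblastoma cells in PLL-coated 96-well plates were pre-treated for 1 h in DMEM(+) with each kinase inhibitor at 1 µM, then switched to serum-free DMEM(-) with inhibitor to induce neurite outgrowth and fixed about 2-3 h later. Three blinded observers scored neurite formation from 0 (no neurites) to 8 (long neurites on almost all cells).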
Consider `O=C1c2ccccc2-c2n[nH]c3cccc1c23`, for which the neurite formation score was determined as 4.02.
In the case of `c1cc(-c2cnn3cc(-c4ccc(N5CCNCC5)cc4)cnc23)c2cccnc2c1` it was 4.88.
To `N#Cc1c(O)c2c(-c3ccc(-c4ccccc4O)cc3)csc2[nH]c1=O` belongs 5.69; to `Cn1cnc(=N)c2[nH]cnc21` [3-Methyladenine], 4.24; to `CN1CCN(c2ccc(OC(F)(F)F)c(Nc3ncc4c(n3)-c3c(c(C(N)=O)nn3CCO)CC4)c2)CC1`, 4.88.
`C=CC(=O)Nc1ccc2ncnc(Nc3cccc(Br)c3)c2c1` showed a neurite formation score of 4.24.
In the case of `CS(=O)(=O)c1cccc(CNc2nc(Nc3ccc4c(c3)CCC(=O)N4)ncc2C(F)(F)F)c1` it was 3.47; in that of `Cc1nc(NC(=O)N2CCC[C@H]2C(N)=O)sc1-c1csc(C(C)(C)C)n1`, 4.57.
To `CO[C@@H](C(=O)N1Cc2[nH]nc(NC(=O)c3ccc(N4CCN(C)CC4)cc3)c2C1)c1ccccc1` belongs 3.69; to `COc1ccc2c(OCc3nnc4ccc(-c5ccccc5)nn34)ccnc2c1`, 4.54; to `CCn1cc(-c2ccnc3[nH]c(-c4cccc(CN(C)C)c4)cc23)c(-c2ccc(NC(=O)N(C)C)cc2)n1`, 4.69.
In the case of `CC(C)NC[C@@H](C(=O)N1CCN(c2ncnc3c2[C@H](C)C[C@H]3O)CC1)c1ccc(Cl)cc1` it was 4.24; in that of `C[C@H]1[C@H](C)CC[C@]2(C(=O)O)CC[C@]3(C)C(=CC[C@@H]4[C@@]5(C)C[C@@H](O)[C@H](O)[C@@](C)(CO)[C@@H]5CC[C@]43C)[C@H]12` [Asiatic acid], 4.21; in that of `O=C(c1ccc(/C=C/c2n[nH]c3ccccc23)cc1)N1CCNCC1`, 6.02.
Compound `CO[C@H]1C[C@@H]2CC[C@@H](C)[C@@](O)(O2)C(=O)C(=O)N2CCCC[C@H]2C(=O)O[C@H]([C@H](C)C[C@@H]2CC[C@@H](O)[C@H](OC)C2)CC(=O)[C@H](C)/C=C(\C)[C@@H](O)[C@@H](OC)C(=O)[C@H](C)C[C@H](C)/C=C/C=C/C=C/1C` [Rapamycin (Sirolimus)] returned a neurite formation score of 4.57.
Consider `CNC(=O)CN1CCC(Oc2cc3c(Nc4cccc(Cl)c4F)ncnc3cc2OC)CC1` [AZD8931 (Sapitinib)], for which the neurite formation score was 4.29.
In the case of `O=c1cc(-c2ccccc2)oc2c(O)c(O)ccc12` [7,8-Dihydroxyflavone] it was 4.21; in that of `C[C@@H]1CCNC(=O)c2cc3ccc(C(=O)Nc4nc5ccccc5n4CCCN(C)C)cc3n21`, 5.29; in that of `O=C(NOCC(O)CO)c1cc(Br)c(F)c(F)c1Nc1ccc(I)cc1F` (stereo not given), 4.57.
In the case of `COC(=O)Nc1nc2cc(C(=O)c3cccs3)ccc2[nH]1` [Nocodazole] it was 1.29; in that of `O=C(NC[C@H](O)CO)c1ccncc1Nc1ccc(I)cc1F`, 3.9; in that of `Cc1ncc(-c2ccnc(Nc3ccc(S(C)(=O)=O)cc3)n2)n1C(C)C`, 4.24.
To `CC[C@@H]1C(=O)N(C)c2cnc(Nc3ccc(C(=O)NC4CCN(C)CC4)cc3OC)nc2N1C1CCCC1` belongs 5.02.
For `O=C(Nc1nc2cccc(-c3ccc(CN4CCS(=O)(=O)CC4)cc3)n2n1)C1CC1`, the neurite formation score was 4.88 ± 0.58.
In the case of `Cc1ccc(S(=O)(=O)/C=C/C#N)cc1` it was 5.14; in that of `O=C1NC(=O)/C(=C\c2ccc3nccnc3c2)S1`, 4.14; in that of `Cc1cc(NC(=O)c2cccc(NC(=O)/C=C/CN(C)C)c2)ccc1Nc1nccc(-c2cccnc2)n1`, 5.36.
To `CC[C@@H]1C(=O)N(C)c2cnc(Nc3ccc(C(=O)N[C@H]4CC[C@H](N5CCN(CC6CC6)CC5)CC4)cc3OC)nc2N1C(C)C` [BI6727 (Volasertib)] belongs 5.29; to `O=C1NC(=O)/C(=C/c2cccc(C(F)(F)F)c2)S1`, 4.36; to `CCN1CCN(c2ccc(Nc3cc(N(C)C(=O)Nc4c(Cl)c(OC)cc(OC)c4Cl)ncn3)cc2)CC1`, 3.8.
Take `CC1(COc2ccc3c(c2)ncn3-c2ccc3cccc(N4CCC(N)CC4)c3n2)COC1`: the neurite formation score was determined as 3.57.
In the case of `CC(C)(C)n1nc(Cc2cccc3ccccc23)c2c(N)ncnc21` it was 4.63; in that of `CN1C/C=C/CCOc2cccc(c2)-c2ccnc(n2)Nc2cccc(c2)C1`, 2.8; in that of `COc1cc(Nc2ncc(F)c(Nc3ccc4c(n3)NC(=O)C(C)(C)O4)n2)cc(OC)c1OC` [R406 (free base)], 3.9.
In the case of `CNC(=O)c1c(F)cccc1Nc1nc(Nc2cc3c(cc2OC)CCN3C(=O)CN(C)C)nc2[nH]ccc12` it was 4.96; in that of `O=C1NCCc2[nH]c(-c3ccncc3)cc21`, 5.69.
The compound `COc1cc(C(=O)NC2CCN(C)CC2)ccc1Nc1ncc2c(n1)N(C1CCCC1)CC(F)(F)C(=O)N2C` showed a neurite formation score of 4.29.
`O=C(NOC[C@H](O)CO)c1ccc(F)c(F)c1Nc1ccc(I)cc1F` gave a neurite formation score of 4.91.
As for `COc1cc2c(c(OC)c1OC)-c1c(cc3c(c1OC)OCO3)CC(C)C(C)C2` (stereo not given) [Schizandrin B], the neurite formation score stood at 4.88.
In turn, `CC(C)[C@H](CO)Nc1nc(Nc2cccc(Cl)c2)c2ncn(C(C)C)c2n1` [Purvalanol A] displayed a neurite formation score of 3.54.
